The sample as a whole holds a higher share of hits than the screen did.
HIV RNase H inh: blocks HIV-1 RNase H cleavage of RNA/DNA duplex; inhibition, % at 10 µM; actives 1.9% (n = 65,000); AID 565; P04585; RT-RNase H RNA/DNA duplex cleavage, fluorescence; in the data active means inhibition above about 50%
RmlC RmlD mix: inhibitors of RmlC and RmlD coupled enzymes | RmlC/RmlD coupled enzyme inhibition, 384-well mixture HTS | inhibition, % at 5.5 µM | actives 0.39% (n = 110,000) | AID 1532; in the data active means inhibition above about 30%, passing the limit was not always enough
RmlCD fluor art: counter-screen for RmlC/RmlD inhibitors: fluorescence artifact | calls only | RmlC/RmlD assay fluorescence artifact counter-screen | shares compounds with RmlC RmlD mix | AID 1696 | actives 96% (n = 360); call rule not given here;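 further: compound alone with no enzyme and no substrates present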
A number is an active result; – = inactive; · = not tested or not shown; + = active, no number.

SMILES | HIV RNase H inh | RmlC RmlD mix | RmlCD fluor art
COc1ccc2cc3cc(C(=O)NCCN4CCN(c5ccccc5F)CC4)oc3nc2c1 | – | · | –
COc1ccc(OC)c(-n2cnnn2)c1 | – | – | ·
CCOC(=O)c1ccc(-c2ccc(CO)o2)cc1 | · | 62.4 | +
Cc1ccc(C(=O)O)cc1N=Cc1cc(Br)cc(Br)c1O | · | · | +
Cc1nnc(SCC(=O)Nc2sc3c(c2C(N)=O)CCCC3)[nH]c1=O | · | – | ·
Cc1cccc(C)c1NC(=O)CSc1nnc(-c2ccco2)c(-c2ccco2)n1 | · | – | ·
CN(C)Cc1c(O)c(Cl)cc2c3c(c(=O)oc12)CCCC3 | · | 140 | +
CC(C)OC(=O)CC(=O)CSc1nc2c(cc1C#N)CCCCCC2 | · | + | +
C=CCNC(=S)Nc1sc2c(c1C(=O)OCC)CC(C(C)C)OC2 (stereo unspecified) | · | – | ·
c1cc(C(c2nnnn2C2CCCC2)N2CCOCC2)ccn1 (stereo unspecified) | – | – | ·
COc1cc(NC(=O)c2cccs2)c(C(=O)OCC(=O)NC(C)c2ccccc2)cc1OC (stereo unspecified) | · | – | ·
COC(=O)c1cc(=O)nc2sc3ccccc3n12 | – | – | ·
Cc1nn(-c2ccc(F)cc2)c2sc(C(=O)OC3CCOC3=O)cc12 (stereo unspecified) | – | 47.4 | +
CCCn1c(=N)c(C(=O)NC2CCCC2)cc2c(=O)n3cccc(C)c3nc21 | · | 43 | +
COc1cc(F)c(C(=O)NC(C)(C)CO)cc1OC | · | – | ·
COc1ccc(C2NC(C(=O)O)CS2)cc1COCC(F)(F)F (stereo unspecified) | – | – | ·
COC(=O)C[C@H]1c2cc(F)cc(F)c2S(=O)(=O)N1C1CCN(Cc2ccccc2)CC1 | · | – | ·
CCOC(=O)CC(=O)CSc1nc(CC)c(C)cc1C#N | · | · | +
COCCCNC(=O)c1cc2c(=O)n3cccc(C)c3nc2n(C(C)C)c1=N | – | 64 | +
COc1ccc(C)cc1NC(=O)c1cnc2scc(C)n2c1=O | – | 47 | +
Cc1cc(NCCCN2CCOCC2)n2c(nc3ccccc32)c1C#N | – | 71 | +
CC(C)CC1NC(=O)N(CC(=O)N2CCN(S(=O)(=O)c3ccccc3)CC2)C1=O (stereo unspecified) | · | – | ·
CCc1c(C)c2cc(Cl)c(O)c(CN(CC)CC)c2oc1=O | – | 106 | +
O=C(Nc1cc(N2CCOCC2)ncn1)Nc1cccc2ccccc12 | – | – | ·
COc1ccc(C2(C(F)(F)F)NC(=O)N(C)C(=O)N2C)cc1 (stereo unspecified) | – | – | ·
SMILES | HIV RNase H inh | RmlC RmlD mix | RmlCD fluor art
COc1cccc2c1OC1(C)CC2NC(=O)N1c1cccc(C(=O)Nc2ccc3c(c2)OCCO3)c1 (stereo unspecified) | – | – | ·
CCN1CCN(c2nc3ccccc3s2)CC1 | · | – | ·
COCCCn1c(=O)/c(=C\c2ccc(OC(F)F)c(OC)c2)s/c1=C(/C#N)C(=O)NCCOC | · | · | –
COCC(C)OC(=O)c1c(N)n(Cc2ccco2)c2nc3ccccc3nc12 (stereo unspecified) | – | 56 | +
CCOC(=O)c1cnc2sc3c(n2c1=O)CCCC3 | – | – | ·
Cc1ccc([N+](=O)[O-])cc1N=Cc1ccc(Br)s1 | · | – | ·
CS(=O)(=O)NCCC1=CCCCC1 | – | – | ·
CC1CCCN(C(=O)CSc2cnc3ccccc3n2)C1 (stereo unspecified) | · | – | ·
CN(C)CCNC(=O)c1cc2c(s1)-c1ccccc1OC2 | · | 161 | +
CCn1c(C(=O)Nc2ccsc2C(=O)OC)cc2sc(Cl)cc21 | – | – | ·
CC1(C)c2[nH]c3ccccc3c2C[C@@H]2C(=O)N(Cc3ccco3)C(=O)N21 | · | – | ·
CC(C)(C)C(=O)/C=C(N)/C=C/c1ccccc1 | – | – | ·
CCCn1c(NC(=O)c2cccc(S(=O)(=O)N3CCCC3)c2)nc2ccccc21 | – | – | ·
CC(C)OCCCn1c(=NC(=O)c2ccncc2)c(C#N)cc2c(=O)n3ccccc3nc21 | – | 115 | +
Cc1cc(C(F)(F)F)c(C#N)c(=O)[nH]1 | · | 32.3 | +
Cn1cc(C(=O)NCCN2CCN(c3ccccc3F)CC2)c2c3ccccc3n(C)c2c1=O | – | · | ·
NC(=O)C1CCN(CCC(=O)Nc2ccc3c(c2)CCC3)CC1 | · | – | ·
COC(=O)C1=C(C(=O)c2ccccc2)C(c2cccs2)n2nnnc2N1 (stereo unspecified) | – | – | ·
CN1CCCC1CCNc1ccc2sc3ccccc3c(=O)c2c1 (stereo unspecified) | · | – | ·
CCCCCCn1c(SCCC)nc2c1c(=O)[nH]c(=O)n2C | – | – | ·
COc1ccccc1-c1c(C)oc2c(CN3CCN(CCO)CC3)c(O)ccc2c1=O | – | · | –
CCOC(=O)CC(=O)CSc1nc2ccc(C)cc2cc1C#N | – | + | +
COCCCn1c(=NC(=O)c2ccncc2)c(C#N)cc2c(=O)n3cccc(C)c3nc21 | – | 104 | +
C=CCNC1=C(Cl)C(=O)N(c2ccccc2Cl)C1=O | – | – | ·
CCc1cc2c(=O)c(Oc3ccccc3F)c(C)oc2c(CN(C)C)c1O | – | 72 | +
SMILES | HIV RNase H inh | RmlC RmlD mix | RmlCD fluor art
COc1ccc(OC)c(NC(=O)CN2C(=O)c3ccccc3S2(=O)=O)c1 | – | – | ·
O=C(NCC1CCCO1)C1CCC(CNS(=O)(=O)c2ccccc2)CC1 (stereo unspecified) | – | – | ·
CCc1c(C)c2cc(Cl)c(O)c(CN(C)C)c2oc1=O | – | 82 | +
O=C(O)c1ccc2c(c1)C(=O)N(C(Cc1ccccc1)C(=O)O)C2=O (stereo unspecified) | – | – | ·
Cc1cc(CNC(=O)C2(C(F)(F)F)C/C(=C\Cc3ccccc3)CCCO2)nn1C (stereo unspecified) | · | – | ·
CCOC(=O)N1CCC(N2C(=O)c3ccccc3C2=O)CC1 | – | – | ·
Cc1onc(-c2ccccc2Cl)c1C(=O)NCc1ccc(S(N)(=O)=O)cc1 | – | – | ·
COc1ccc(N2CCN(Cc3cc(=O)oc4cc(C)c(Cl)cc34)CC2)cc1 | – | – | ·
CCOC(=O)N1CCN(C(=O)c2cc3cc(Br)ccc3oc2=O)CC1 | – | – | ·
CCOc1ccc(NC(=O)c2cc3cc4ccc(OC)cc4nc3o2)cc1 | · | 105 | +
CN(C)C(CNC(=O)CSc1nnc(-c2ccco2)o1)c1ccccc1 (stereo unspecified) | – | – | ·
COc1cccc(/C=C/c2nc3c(cnn3-c3ccccc3)c(=O)[nH]2)c1 | · | · | +
CCn1c(=N)c(C(=O)NC)cc2c(=O)n3cccc(C)c3nc21 | – | · | ·
C=CCn1c(=N)c(C(=O)NCCCOC)cc2c(=O)n3cc(C)ccc3nc21 | – | · | ·
O=C(CN1CCCC1)Nc1ccc(-c2nc3cc(NC(=O)CN4CCCC4)ccc3o2)cc1 | – | 46 | +
O=C(NC1CCS(=O)(=O)C1)c1ccccc1C(=O)c1ccccc1 (stereo unspecified) | – | – | ·
CC1CN(C(=O)c2cc3c(=O)n4ccccc4nc3s2)CC(C)O1 (stereo unspecified) | – | 52.7 | +
COCCCn1c(=N)c(C(=O)NCc2ccc3c(c2)OCO3)cc2c(=O)n3ccccc3nc21 | – | – | ·
Cc1cc(=O)oc2cc(NS(=O)(=O)c3ccccc3)ccc12 | · | · | +
Cc1cc(NC(=O)c2cc(-c3ccccc3)on2)n(-c2ccccc2)n1 | – | – | ·
CCN(CC)Cc1c(O)c(Cl)cc2c(C)c(C)c(=O)oc12 | · | 68 | +
CCOC(=O)c1cccc(NS(=O)(=O)c2ccc(NC(C)=O)cc2)c1 | · | – | ·
N#Cc1ccccc1NC(=O)c1ccc(-c2ccccc2Cl)o1 | – | · | ·
CC1CCCC(C)N1C(=O)CSc1nnc(C2CCCCC2)o1 (stereo unspecified) | – | – | ·
COc1cc(/C=C/C(=O)O)ccc1O | · | – | ·
SMILES | HIV RNase H inh | RmlC RmlD mix | RmlCD fluor art
COc1ccc2c(c1)c1ncn(CCCN3CCOCC3)c(=O)c1n2C | · | 106 | +
CCCn1c(SCCc2ccccc2)nc2c1c(=O)[nH]c(=O)n2C | – | – | ·
Cc1cc(C)cc(N(C(=O)C(F)(F)F)C(C(=O)NC2CCCCC2)c2cccs2)c1 (stereo unspecified) | · | – | ·
c1cncc(-c2nc3c4ccccc4nc(N4CCC(N5CCCCC5)CC4)n3n2)c1 | – | · | ·
COc1cc2c(cc1OC)-c1cc(OCc3cccnc3)nc(=O)n1CC2 | – | 115 | +
COc1ccc(/C(O)=C2\C(=O)C(=O)N(c3cc(C)on3)C2c2ccccc2OC)cc1 (stereo unspecified) | – | – | ·
